Measured values from PubChem BioAssay (NCI).
This is part of a sample that, as a whole, favours compounds with a hit. Of some 83,000 tested, about 20% had one in any assay.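 96-well plates, one dose, 48 hours. Percent growth reported; active if below 10.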 The source made the active and inactive calls.

How the values were obtained:
Assay in all cases: NCI-60 one-dose screen, 48 h (100 = growth as untreated, 0 = no growth, -100 = all killed)
Conditions in all cases: 10 µM unless noted
[1] = tested on: NCI-H23 lung
[2] = tested on: NCI-H226 lung
[3] = tested on: NCI-H322M lung
[4] = tested on: HOP-62 NSCLC
[5] = tested on: NCI-H460 lung
[6] = tested on: HOP-92 NSCLC
[7] = tested on: NCI-H522 lung
[8] = tested on: A549/ATCC NSCLC
[9] = tested on: 786-0 renal
[10] = tested on: COLO 205 colon
[11] = tested on: DU-145 prostate
[12] = tested on: K-562 leukemia
[13] = tested on: MALME-3M melanoma
[14] = tested on: MDA-MB-231 breast
[15] = tested on: RXF 393 renal
[16] = tested on: SF-268 CNS
[17] = tested on: SF-295 CNS
[18] = tested on: SF-539 CNS
[19] = tested on: UACC-257 melanoma
[20] = tested on: M14 melanoma

Measured: growth

Cc1csc(/N=C(N)/N=C(\N)c2cccnc2)n1
inactive: [1] 78% | [2] 85.4% | [3] 87.2% | [4] 74.1% | [5] 62.3% | [6] 51.7% | [7] 54.4% | [8] 82% | [9] 90.6% | [10] 81.8% | [11] 96.8% | [12] 42.4% | [13] 60.7% | [14] 86.9% | [15] 89.7% | [16] 77.2% | [17] 48.4% | [18] 79.5% | [19] 95.5% | [20] 51.6%

CC(C)(C)c1cc(NC(=O)Nc2ccc(-c3cn4c5c(sc4n3)CCc3cn(CCCN4CCCCC4)cc3-5)cc2)no1
inactive: [2] 92.6% | [6] 75.4% | [19] 51.3%
active: [1] -84.2% | [3] -78.8% | [4] -50.3% | [5] -69.1% | [7] -55.3% | [8] -79.6% | [9] -98.1% | [10] 5.79% | [11] -96.4% | [12] 3.01% | [13] -79.1% | [14] -77.3% | [15] -71.6% | [16] -58.2% | [17] -53.6% | [18] -92.1% | [20] -93.6%

COc1ccc2[nH]cc(-c3nn4cc(-c5ccncc5)nc4s3)c2c1
inactive: [1] 70.2% | [2] 76.5% | [3] 78.2% | [4] 69.9% | [5] 51.3% | [6] 28.9% | [7] 51% | [8] 74.6% | [9] 79.8% | [10] 47% | [11] 88.8% | [12] 28.5% | [13] 86.3% | [14] 82.3% | [15] 96% | [16] 86.9% | [17] 62.8% | [18] 88.3% | [19] 109% | [20] 82.8%

Cn1cc(-c2cc3ncnc(Nc4ccc(CC(=O)Nc5nc(C(C)(C)C)cs5)cc4)c3s2)cn1
inactive: [1] 47.5% | [2] 32.9% | [3] 43.8% | [4] 93.1% | [5] 54.3% | [6] 85% | [7] 36.9% | [8] 46.4% | [9] 34.4% | [10] 65.8% | [11] 38% | [12] 16.2% | [13] 55.9% | [14] 45.6% | [15] 26.4% | [16] 56.2% | [17] 69.6% | [18] 29.1% | [19] 79.1% | [20] 41.5%

CN1c2ccccc2Sc2cc(/C=N/Nc3ccnc4cc(Cl)ccc34)ccc21
inactive: [1] 91.6% | [2] 90.5% | [3] 107% | [4] 96.6% | [5] 104% | [6] 82.1% | [7] 99.2% | [8] 83.3% | [9] 89.3% | [10] 101% | [11] 103% | [13] 94.7% | [14] 98.5% | [15] 82.2% | [16] 99.4% | [17] 98.7% | [18] 103% | [19] 96.3% | [20] 92.7%
active: [12] -7.83%

CCOC(=O)Nc1ccc2c(ccn2C(=O)c2cccc(F)c2)c1
active: [7] 0.367% | [10] -3.54% | [18] 0.0722%
inactive: [1] 41.4% | [2] 53.5% | [3] 61.8% | [4] 35.2% | [5] 14.8% | [6] 76% | [8] 47.6% | [9] 57.5% | [11] 29.5% | [12] 14.2% | [13] 61.7% | [14] 52.8% | [15] 19.3% | [16] 65.8% | [17] 19.6% | [19] 74.4% | [20] 25.3%

CC(=O)Nc1cc(N2CCOCC2)c2nc(NC(=O)c3[nH]c(C)c(Cl)c3Cl)sc2c1
inactive: [1] 77.2% | [2] 37.3% | [3] 92.1% | [4] 69.2% | [5] 64% | [6] 119% | [7] 71.8% | [8] 71.9% | [9] 44.5% | [10] 104% | [11] 58.1% | [12] 81.4% | [13] 54.7% | [14] 62.2% | [15] 19.2% | [16] 93.9% | [17] 50.8% | [18] 48.7% | [19] 84.8% | [20] 72.1%
